Here are results for 40 compounds from PubChem BioAssay (Tox21).

Active and inactive are the calls of the source. Calls come from the whole dose curve; as a rule, active = well fitted activation curve with a large enough effect in the repeat runs; inconclusive = weak or mixed curves; inactive = flat fitted curve, though single readings scatter.
% is set by controls: 0 for no effect and ±100 for the full control effect.

The assay in a line: A CellTox Green Cytotoxicity Assay to monitor cytotoxicity in HepG2 cells - 0 hour (AID 1224882). Note: nearly all actives have a fitted effect of over 35% in size. The note with it: CellTox Green fluorescence; series mostly up to 76.8 µM; cytotoxicity: at the top concentration. The source says: National Center for Advancing Translational Sciences [NCATS]
NIH Chemical Genomics Center [NCGC]
U.S. Environmental Protection Agency [EPA]
National Institutes of Environmental Health Sciences [NIEHS]
National Toxicology Program [NTP]
Cell-based models are critical for drug discovery. Determining the natural cytotoxic effects resulting from test compounds is an essential research activity. A CellTox Green Cytotoxicity Assay to monitor cytotoxicity in real time of continues cell culture during 40 hours of the compound treatment was used to screen Tox21 10K library compounds in HepG2 cells. CellTox Green Cytotoxicity Assay is a nonlytic, homogeneous, biofluorescent method to measure cytotoxicity in cell culture after experimental manipulation. The assay system uses a proprietary asymmetric cyanine dye that is excluded from viable cells but preferentially stains the dead cell's DNA. […] Viable cells produce no appreciable increases in fluorescence. Therefore, the fluorescence signal produced by the binding interaction with dead cell DNA is proportional to cytotoxicity.
The mixture of HepG2 cell suspension and reagents were dispensed at 600cells/6 ul/well in 1536-well tissue culture treated black solid bottom plates using a Multidrop dispenser. After the assay plates were incubated at a 37 C/5% CO2 incubator for 5 hours, 23 nL of compounds dissolved in DMSO, positive and negative controls was transferred to the assay plate by a pintool work station. The plates were incubated at 37 C for 40 hours. The fluorescence intensity were measured at 0h, 8h, 16h, 24h, 32h and 40h time points using ViewLux plate reader during compound treatment.
For `CC/C=C(\C)C=O`, the “cytotoxicity” value was 1.67% (inactive).

For the compound `Oc1ccc(C2(c3ccc(O)c(C4CCCCC4)c3)CCCCC2)cc1C1CCCCC1`, the “cytotoxicity” value was -12.7% (inactive). For `COc1ccc(OC)c(N=Nc2c(O)ccc3ccccc23)c1`, the “cytotoxicity” value was -18.6% (inactive).

Take `CCCCC/C=C\C=C\C(=O)OCC`: the “cytotoxicity” value was 0.128% (inactive). For the compound `O=C1OCc2ccccc21`, the “cytotoxicity” value is -7.63% (inactive). As for `Cc1ccc2nc(-c3ccc(N)cc3)sc2c1S(=O)(=O)O`, the “cytotoxicity” value is 3.77% [at 35.3 µM] (inactive). With `c1ccc(-c2ccccc2-c2ccccc2)cc1` the figure was -8.2% (inactive); with `C=C(C)CCO`, -14.4% (inactive); with `C=CC(C)(C)O`, 1.02% (inactive). Consider `O=C1CCC/C=C\CCCCCCCCCC1`, for which the “cytotoxicity” value was -1.05% (inactive).

Consider `S=C1NC=NC2N=CNC12` (stereo not given), for which the “cytotoxicity” value was -0.195% (inactive). Take `CSc1nnc(C(C)(C)C)c(=O)[nH]1`: the “cytotoxicity” value is 5.79% (inactive).

For the compound `c1ccc(C[P+](c2ccccc2)(c2ccccc2)c2ccccc2)cc1`, the “cytotoxicity” value is 5.08% (inactive).

For the compound `CC(C=O)c1ccccc1` (stereo not given), the “cytotoxicity” value is -5.95% (inactive). Consider `CCc1cccc(C)c1N(C(=O)C(=O)O)C(C)COC` (stereo not given), for which the “cytotoxicity” value is 5.64% (inactive).

With `CC(C)(C)c1ccc(OC2CCCCC2O)cc1` (stereo not given), the “cytotoxicity” value was -0.273% (inactive). For the compound `O=S(=O)(c1ccc(OCc2ccccc2)cc1)c1ccccc1O`, the “cytotoxicity” value is -10.3% (inactive). With `N#CCCOCCC#N`, the “cytotoxicity” value is -2.26% (inactive). With `CCN(CC)c1ccc(C=O)cc1`, the “cytotoxicity” value was -6.49% (inactive). With `c1ccc2cc3c4ccccc4c4ccccc4c3cc2c1` the figure was -1.83% (inactive); with `NCc1ccco1`, 0.928% (inactive). As to `CCOC(=O)C1=NN(c2ccc(Cl)cc2Cl)C(C)(C(=O)OCC)C1` (stereo not given), the “cytotoxicity” value was -2.33% (inactive). As to `CCCCCCCCc1ccc(Nc2ccc(CCCCCCCC)cc2)cc1`, the “cytotoxicity” value is 8.66% [at 35.3 µM] (inactive). With `O=C(Nc1ccc([N+](=O)[O-])cc1)Nc1ccc([N+](=O)[O-])cc1` (tested in a mixture with another compound) the figure was 3.95% [at 35.3 µM] (inactive); with `CC(c1cc(C(C)(C)C)cc(C(C)(C)C)c1O)c1cc(C(C)(C)C)cc(C(C)(C)C)c1O`, -2.23% (inactive). Consider `C=CC(=O)OCC(Br)CBr` (stereo not given), for which the “cytotoxicity” value is -0.592% (inactive). Take `C=C1CC[C@H]2O[C@]2(C)CC[C@@H]2[C@@H]1CC2(C)C`: the “cytotoxicity” value is -13.4% (inactive). Consider `Oc1cccc2c(O)cccc12`, for which the “cytotoxicity” value is -2.53% (inactive). As for `O=[N+]([O-])c1ccc(CO)cc1`, the “cytotoxicity” value was 4.85% (inactive).

Regarding `CCCCCCCCSCc1cc(C)c(O)c(CSCCCCCCCC)c1`, the “cytotoxicity” value is 0.758% (inactive). Turning to `C=CC(=O)OCCOC1C2CCC1C1CC=CC12` (stereo not given), the cytotoxicity is -3.66% [at 15.8 µM] (inactive).

Consider `Clc1cccc(Cl)n1`, for which the “cytotoxicity” value was 0.648% (inactive). As for `CC(C)(C)C1=CC(=O)C(C(C)(C)C)=CC1=O`, the “cytotoxicity” value is -14.6% [at 35.3 µM] (inactive). In the case of `CCOC(=O)OC(=O)OCC`, the “cytotoxicity” value was 4.92% (inactive). The value for `CCCCCc1ccc(O)cc1` was 0.875% (inactive); that for `O=C(CCCCCCCCc1cccnc1)N1CCC(C=C(c2ccccc2)c2ccccc2)CC1` was -6.6% (inactive); that for `O=C(Cl)c1ccc(Cl)cc1Cl` was 6.56% (inactive). With `COCCC(=O)OC` the figure was -1.76% (inactive). Take `CCOc1ccc([N+](=O)[O-])cc1`: the “cytotoxicity” value is 8.8% (inactive). Take `COC(=O)c1ccc([N+](=O)[O-])cc1`: the “cytotoxicity” value is -8.21% (inactive).
